# Measured values published in PMC5540273 (PLoS ONE, 2017).
# Read-outs that look alike come from different tables or passages of the source.
# Legend:
# CDC2L2 = settings: concentration: 1 μM,replicates: in singlicate; n = 1
# CDC2L5 = tested on: T1, CDC2L5; settings: n = 1
# T1 construct: gene CDK13
# CDK11 = tested on: T2, CDK11; settings: concentration: 1 μM,replicates: in singlicate; n = 1
# T2 construct: gene CDK19
# CDK2 = settings: concentration: 1 μM,replicates: in singlicate; n = 1
# CDK3 = settings: concentration: 1 μM,replicates: in singlicate; n = 1
# CDK4-cyclinD1 = settings: n = 1
# CDK4-cyclinD3 = settings: n = 1
# CDK4 = settings: n = 1
# CDK5 = settings: concentration: 1 μM,replicates: in singlicate; n = 1
# CDK7 = settings: concentration: 1 μM,replicates: in singlicate; n = 1
# [1] = concentration: 1 μM,replicates: in singlicate
# 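Also: KINOMEscan kinase panel screen.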
SMILES,%Inh (CDC2L2),%Inh (CDC2L5; [1]),%Inh (CDK11),%Inh (CDK2),%Inh (CDK3),%Inh (CDK4-cyclinD1; [1]),%Inh (CDK4-cyclinD3; [1]),%Inh (CDK4; [1]),%Inh (CDK5),%Inh (CDK7),%Inh (CDC2L5; 1 µM),%Inh (CDK4-cyclinD1; 1 µM),%Inh (CDK4-cyclinD3; 1 µM),%Inh (CDK4; 1 µM)
O=c1[nH]cc(-c2ccc(O)cc2)c2sc(-c3ccncc3)cc12 [GSK1033723],12%,0%,0%,0%,1%,0%,0%,31%,0%,0%,–,–,–,–
CC(=O)Nc1nc2cnc(Nc3cc(NC(=O)c4cccc(CC(C)(C)C#N)c4)ccc3C)nc2s1,16%,66%,79%,15%,0%,1%,15%,45%,14%,36%,–,–,–,–
Cc1cccc2c(-c3ccncc3)c(-c3ccc(F)cc3)nn12.Cl [GW461487],0%,0%,0%,0%,0%,0%,0%,36%,0%,0%,–,–,–,–
C[C@@H]1CNc2c(sc3ccc4nc(-c5ccncc5)ccc4c23)C(=O)N1,2%,0%,25%,0%,0%,0%,2%,0%,11%,77%,–,–,–,–
NC(=O)Nc1sc(-c2ccc(F)cc2)cc1C(N)=O [GW789449],0%,14%,0%,0%,17%,30%,0%,0%,0%,19%,–,–,–,–
CCn1c(-c2nonc2N)nc2cncc(Br)c21 [SB-738004],13%,18%,14%,1%,3%,43%,0%,36%,0%,48%,–,–,–,–
COC(=O)c1cccc(NC(=O)NC2CCN(c3ccnc(Nc4cc(OC)c(OC)c(OC)c4)n3)C2)c1 (stereo not drawn) [GSK1379767],36%,0%,24%,0%,12%,27%,0%,37%,0%,16%,–,–,–,–
CCn1c(-c2nonc2N)nc2cncc(CNC3CCNCC3)c21.Cl [SB-747651],0%,0%,5%,0%,11%,0%,14%,33%,0%,0%,–,–,–,–
CCN1CCN(CCCC(=O)Nc2n[nH]c3nc(-c4ccc(O)cc4)c(Br)cc23)CC1 [SB-731579],4%,0%,0%,1%,30%,99.5%,95.1%,22%,0%,94.7%,–,–,–,–
CN1CCN(CCCNc2nccc(-c3c(-c4ccc(F)cc4)nn4cc(C(N)=O)ccc34)n2)CC1 [GW622475],17%,0%,40%,0%,18%,0%,0%,20%,0%,0%,–,–,–,–
Cc1nnc(-c2ccc3occ(-c4ccc(S(C)=O)cc4)c3n2)o1 (stereo not drawn),0%,0%,0%,6%,0%,0%,0%,0%,0%,0%,–,–,–,–
COc1cc(Nc2nccc(N3CCC(NC(=O)c4cccc(C#N)c4)C3)n2)cc(OC)c1OC (stereo not drawn) [GSK1379751],36%,0%,12%,0%,0%,5%,0%,27%,0%,0%,–,–,–,–
O=C(NCC1CC1)c1ccc(-c2cc(C(=O)NC3CC3)ccc2F)cc1 [GW810445],0%,7%,32%,0%,7%,0%,0%,1%,0%,0%,–,–,–,–
Cn1ccc2ncnc(Oc3ccc(NC(=O)Nc4cnn(C(C)(C)C)c4)c(Cl)c3)c21,0%,45%,99.6%,0%,0%,0%,0%,0%,2%,27%,–,–,–,–
COc1cc2ncn(-c3cc(OCC4CCCCC4)c(C(N)=O)s3)c2cc1OC [GSK204559],6%,0%,12%,0%,21%,0%,0%,8%,0%,86%,–,–,–,–
Cc1cccc(-c2nc(Nc3ccncc3)c3sccc3n2)n1 [GW869641],0%,11%,8%,3%,0%,0%,24%,23%,14%,44%,–,–,–,–
OCCn1cc(-c2cnc3nnn(Cc4ccc5ncccc5c4)c3n2)cn1,0%,0%,0%,0%,5%,0%,0%,0%,0%,15%,–,–,–,–

SMILES,%Inh (CDC2L2),%Inh (CDC2L5; [1]),%Inh (CDK11),%Inh (CDK2),%Inh (CDK3),%Inh (CDK4-cyclinD1; [1]),%Inh (CDK4-cyclinD3; [1]),%Inh (CDK4; [1]),%Inh (CDK5),%Inh (CDK7),%Inh (CDC2L5; 1 µM),%Inh (CDK4-cyclinD1; 1 µM),%Inh (CDK4-cyclinD3; 1 µM),%Inh (CDK4; 1 µM)
Cl.c1ccc(Oc2ccc(Nc3ccnc4cc(-c5ccc(CN6CCNCC6)o5)ccc34)cc2)nc1 [GW567142],16%,0%,10%,0%,0%,0%,0%,14%,0%,52%,–,–,–,–
Cc1ccc2c(-c3ccnc(Nc4ccc(C(F)(F)F)cc4)n3)cnn2n1 [GW819776],0%,0%,0%,15%,13%,0%,0%,16%,0%,47%,–,–,–,–
FC(F)(F)c1cc(Br)cc(Nc2nccc(-c3cnn4ncccc34)n2)c1 [GW810578],7%,0%,0%,39%,73%,16%,52%,8%,37%,98.9%,–,–,–,–
CCCC(=O)Nc1n[nH]c2ncccc12 [SB-601436],0%,0%,0%,0%,1%,0%,0%,0%,0%,0%,–,–,–,–
CS(=O)(=O)Nc1ccc(-c2ccnc3[nH]ccc23)cc1 [GSK993273],0%,0%,45%,0%,15%,0%,0%,0%,0%,37%,–,–,–,–
Cc1ccc(Nc2ccnc(Nc3ccc4c(c3)CS(=O)(=O)C4)n2)cc1O.Cl [GW579362],46%,0%,0%,89%,77%,88%,73%,43%,95%,23%,–,–,–,–
COC(=O)Nc1nc2cc(Oc3ccc(NC(=O)Nc4cc(C(F)(F)F)ccc4Cl)cc3)ccc2[nH]1.Cl [GW697465],12%,6%,66%,37%,10%,20%,0%,50%,0%,89%,–,–,–,–
COc1cccc(C2=C(Nc3cccc(Cl)c3)C(=O)NC2=O)c1 [SB-341556],0%,0%,0%,7%,4%,0%,14%,0%,0%,14%,–,–,–,–
O=C(Nc1n[nH]c2cc(-c3ccco3)ccc12)C1CC1 [SB-737447],7%,19%,0%,49%,7%,0%,6%,5%,11%,38%,–,–,–,–
CN(c1cccc(CNc2nc(Nc3ccc4c(c3)CC(=O)N4)ncc2C(F)(F)F)c1)S(C)(=O)=O,7%,0%,0%,6%,22%,22%,0%,0%,31%,53%,–,–,–,–
CNC(=O)c1ccccc1Nc1nc(Nc2cccc(CS(C)(=O)=O)c2)ncc1C.O=CO [GSK1520489],0%,0%,0%,16%,36%,0%,19%,30%,0%,89%,–,–,–,–
O=C(Nc1cccc(C(F)(F)F)c1)c1cccc(Oc2ccc3nccn3n2)c1,3%,0%,0%,11%,22%,18%,19%,0%,0%,0%,–,–,–,–
Cn1ccc2ncnc(Oc3ccc(NC(=O)Nc4ccnc(C(F)(F)F)c4)c(Cl)c3)c21,0%,20%,98%,0%,0%,0%,0%,0%,0%,1%,–,–,–,–
Nc1nccc(-c2ccc3c(N)n[nH]c3c2)n1 [GSK1034945],4%,0%,37%,0%,13%,0%,0%,1%,0%,0%,–,–,–,–
COc1cccc(OC)c1C(=O)Nc1cccc(-c2nn3ccccc3c2-c2ccnc(Nc3cccc(F)c3)n2)c1 [GSK361065],0%,–,0%,0%,0%,–,–,–,21%,22%,1%,0%,7%,0%
CCOC(=O)N1CCC(n2cnc(-c3ccc(F)cc3)c2-c2ccnc(N)n2)CC1 [SB-219952],23%,30%,29%,0%,0%,24%,6%,32%,0%,30%,–,–,–,–
